Test results from PubChem BioAssay (NCATS).
Inconclusive results are not listed. Calls of active or inactive are those of the source. Unless noted, calls follow the shape of the dose curve; as a rule, active = well fitted curve in the direction sought with a large enough effect; inconclusive = small, poorly fitted or top-dose-only effect, or another doubt; inactive = no such curve, though single readings can be large; an effect the other way counts as inactive or inconclusive.

Columns and labels:
[1] = Natriuretic polypeptide receptor (hNpr1) antagonism - Pilot counterscreen GloSensor control cell line (AID 1347045; calls by dose curve; also: potency is read from the fitted curve at half-maximal effect)
In short: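 Control counterscreen: luciferase cGMP-biosensor HEK293 cells (no Npr1) received compound for 30 min at room temperature after GloSensor substrate loading. Luminescence was measured before and 20 min after soluble guanylyl cyclase activation by 50 uM nitroprusside.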

[2] = biological target: Atrial natriuretic peptide receptor 1 (Homo sapiens) (UniProt P16066); test: Natriuretic polypeptide receptor (hNpr1) antagonism - Pilot screen (AID 1347049; calls by dose curve;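 also: HEK293 cells with hNpr1 and GloSensor cGMP luciferase stimulated by 0.1 nM hNppA; agonist-evoked cGMP luminescence read 20 min after hNppA addition; series mostly up to about 58 µM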)
Atrial natriuretic peptide receptor 1 (Homo sapiens), sequence (P16066 whole entry, looked up): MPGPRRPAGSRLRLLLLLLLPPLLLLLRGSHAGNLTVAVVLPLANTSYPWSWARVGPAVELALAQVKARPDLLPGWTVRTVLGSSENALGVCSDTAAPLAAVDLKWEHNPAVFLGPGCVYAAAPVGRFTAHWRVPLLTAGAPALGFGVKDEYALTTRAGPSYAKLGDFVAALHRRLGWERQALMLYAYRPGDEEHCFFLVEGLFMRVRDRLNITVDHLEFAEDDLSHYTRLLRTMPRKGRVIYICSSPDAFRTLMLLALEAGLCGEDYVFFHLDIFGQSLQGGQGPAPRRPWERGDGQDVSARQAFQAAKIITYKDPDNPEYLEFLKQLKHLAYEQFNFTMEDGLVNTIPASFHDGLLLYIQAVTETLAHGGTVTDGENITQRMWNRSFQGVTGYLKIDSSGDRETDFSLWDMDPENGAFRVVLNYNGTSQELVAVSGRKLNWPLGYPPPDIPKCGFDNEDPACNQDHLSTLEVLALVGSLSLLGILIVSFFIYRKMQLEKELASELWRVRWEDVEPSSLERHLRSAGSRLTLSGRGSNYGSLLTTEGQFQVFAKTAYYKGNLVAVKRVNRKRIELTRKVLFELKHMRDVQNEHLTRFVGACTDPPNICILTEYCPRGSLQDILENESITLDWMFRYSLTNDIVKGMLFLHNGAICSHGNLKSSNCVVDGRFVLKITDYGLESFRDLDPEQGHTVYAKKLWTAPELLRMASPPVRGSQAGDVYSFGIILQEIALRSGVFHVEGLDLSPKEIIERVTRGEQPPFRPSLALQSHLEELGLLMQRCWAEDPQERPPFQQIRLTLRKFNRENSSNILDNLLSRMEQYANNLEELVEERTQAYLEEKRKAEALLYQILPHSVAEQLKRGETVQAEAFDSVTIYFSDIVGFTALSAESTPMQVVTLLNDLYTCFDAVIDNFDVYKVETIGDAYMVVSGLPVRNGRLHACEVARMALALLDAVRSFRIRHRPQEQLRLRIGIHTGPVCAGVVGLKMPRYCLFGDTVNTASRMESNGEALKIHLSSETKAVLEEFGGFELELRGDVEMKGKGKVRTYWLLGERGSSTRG
In short: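 Receptor antagonism read as cGMP-dependent luminescence in hNpr1/pGS-40F HEK293 cells: pre-read after 30 min compound exposure, post-read 20 min after hNppA agonist at 0.1 nM final, all at room temperature, protected from light; A-71915 titration as control.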

[3] = biological target: Atrial natriuretic peptide receptor 2 (Homo sapiens) (UniProt P20594); test: Natriuretic polypeptide receptor (hNpr2) antagonism - Pilot subtype selectivity assay (AID 1347050; calls by dose curve)
Atrial natriuretic peptide receptor 2 (Homo sapiens), sequence (P20594 whole entry, looked up): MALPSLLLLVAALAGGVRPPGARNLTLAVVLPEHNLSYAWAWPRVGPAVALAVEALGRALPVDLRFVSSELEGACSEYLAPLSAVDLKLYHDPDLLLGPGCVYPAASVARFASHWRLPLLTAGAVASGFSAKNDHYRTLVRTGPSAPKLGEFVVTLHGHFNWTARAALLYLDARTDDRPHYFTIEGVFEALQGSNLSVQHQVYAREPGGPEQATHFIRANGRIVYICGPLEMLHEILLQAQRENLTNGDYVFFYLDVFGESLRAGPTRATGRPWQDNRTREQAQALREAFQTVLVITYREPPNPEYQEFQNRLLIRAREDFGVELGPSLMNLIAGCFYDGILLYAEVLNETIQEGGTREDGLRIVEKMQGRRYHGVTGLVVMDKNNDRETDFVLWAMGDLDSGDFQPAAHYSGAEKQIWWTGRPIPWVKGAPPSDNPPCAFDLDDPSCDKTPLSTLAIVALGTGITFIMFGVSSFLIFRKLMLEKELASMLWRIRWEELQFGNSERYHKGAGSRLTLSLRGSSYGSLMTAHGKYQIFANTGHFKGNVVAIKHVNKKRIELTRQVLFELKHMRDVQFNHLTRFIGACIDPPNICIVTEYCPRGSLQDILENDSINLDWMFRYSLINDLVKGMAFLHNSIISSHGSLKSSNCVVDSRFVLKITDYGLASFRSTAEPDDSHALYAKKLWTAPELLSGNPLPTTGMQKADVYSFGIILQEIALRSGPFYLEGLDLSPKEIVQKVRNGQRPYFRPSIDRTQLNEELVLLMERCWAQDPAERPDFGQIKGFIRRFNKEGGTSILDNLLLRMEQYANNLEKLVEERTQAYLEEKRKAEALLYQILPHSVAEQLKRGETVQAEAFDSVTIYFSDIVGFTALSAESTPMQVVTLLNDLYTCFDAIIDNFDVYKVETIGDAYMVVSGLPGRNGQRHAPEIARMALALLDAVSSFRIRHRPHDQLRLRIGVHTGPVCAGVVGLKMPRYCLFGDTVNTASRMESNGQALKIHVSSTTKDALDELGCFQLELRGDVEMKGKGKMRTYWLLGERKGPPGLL
In short: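 Antagonist mode: compounds (LOPAC1280, seven 1:5 dilutions) added 30 min before 1 nM hNppC stimulation of hNpr2-HEK293 cGMP-sensor cells; luminescence read before and 20 min after agonist at ambient temperature.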

[4] = NS1 protein of Zika virus - qHTS assay to identify small molecule inhibitors in human HEK 293 cells (AID 1347053); also: series mostly up to about 46 µM; nearly all actives have a fitted effect of over 55% in size
In short: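 Compound-treated (1 h pre-infection) HEK 293 cells infected with ZIKV MR766, MOI = 0.5; after 24 h at 37 C, NS1 read by TR-FRET; data normalized to uninfected and infected controls.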

[5] = biological target: T1, Tyrosine-protein phosphatase non-receptor type substrate 1 (Homo sapiens) + Leukocyte surface antigen CD47 (Homo sapiens) (UniProt P78324+Q08722); test: CD47-SIRPalpha protein protein interaction - LANCE assay qHTS validation (AID 1347057; active = well fitted curve in the direction sought with a large enough effect in the signal ratio, with a control signal flat, not every such curve was filed as active; the % refers to the signal ratio; also: series mostly up to about 38 µM)
T1 sequence (P78324 whole entry, looked up, the tested form may be a part): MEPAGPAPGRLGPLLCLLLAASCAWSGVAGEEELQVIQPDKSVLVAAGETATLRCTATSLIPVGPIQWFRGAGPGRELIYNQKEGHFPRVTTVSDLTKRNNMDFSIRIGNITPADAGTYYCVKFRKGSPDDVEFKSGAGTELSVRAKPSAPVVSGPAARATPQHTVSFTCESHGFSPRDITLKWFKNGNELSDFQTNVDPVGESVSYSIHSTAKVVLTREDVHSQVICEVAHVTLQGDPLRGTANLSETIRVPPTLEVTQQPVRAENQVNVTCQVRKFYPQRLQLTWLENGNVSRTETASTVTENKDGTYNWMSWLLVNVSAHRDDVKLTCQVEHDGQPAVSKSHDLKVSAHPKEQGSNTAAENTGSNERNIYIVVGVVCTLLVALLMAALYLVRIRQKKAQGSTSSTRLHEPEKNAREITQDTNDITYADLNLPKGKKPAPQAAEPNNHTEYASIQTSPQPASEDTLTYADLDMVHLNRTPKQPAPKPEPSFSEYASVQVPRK
T1 sequence (Q08722 whole entry, looked up, the tested form may be a part): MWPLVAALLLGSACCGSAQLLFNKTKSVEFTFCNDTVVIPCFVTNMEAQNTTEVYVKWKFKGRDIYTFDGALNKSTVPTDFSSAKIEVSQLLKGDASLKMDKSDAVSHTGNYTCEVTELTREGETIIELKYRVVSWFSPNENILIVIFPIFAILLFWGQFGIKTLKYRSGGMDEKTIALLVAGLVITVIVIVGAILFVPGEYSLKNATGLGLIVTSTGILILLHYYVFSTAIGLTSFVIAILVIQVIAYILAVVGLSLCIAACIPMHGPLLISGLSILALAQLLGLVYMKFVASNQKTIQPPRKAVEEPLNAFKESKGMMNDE
In short: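 Inhibition of soluble CD47/SIRPalpha ectodomain association by titrated compounds, measured as 665/615 nm time-resolved FRET ratio after sequential 30 min room-temperature incubations.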

[6] = biological target: T1, Tyrosine-protein phosphatase non-receptor type substrate 1 (Homo sapiens) + Leukocyte surface antigen CD47 (Homo sapiens); test: CD47-SIRPalpha protein protein interaction - HTRF assay qHTS validation (AID 1347058; active = well fitted curve in the direction sought with a large enough effect in the signal ratio, not every such curve was filed as active; the % refers to the signal ratio; also: series mostly up to about 38 µM)
In short: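 Soluble extracellular domains (6His-CD47, Avi-tag-biotinylated SIRPalpha) in PBS pH 7.4 with 0.05% IGEPAL CA-630. Compounds were preincubated 30 min at RT with CD47 and anti-His-Eu, then SIRPalpha and SAV-XL665 were added. TR-FRET 665/615 ratio.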

[7] = biological target: T1, Tyrosine-protein phosphatase non-receptor type substrate 1 (Homo sapiens) + Leukocyte surface antigen CD47 (Homo sapiens); test: CD47-SIRPalpha protein protein interaction - Alpha assay qHTS validation (AID 1347059);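 also: bead proximity luminescence from CD47 binding SIRPalpha after compound preincubation with SIRPalpha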
In short: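 AlphaScreen signal between CD47-His (12.5 nM) and biotin-SIRPalpha (25 nM) soluble extracellular domains, bead-captured via Ni-NTA and streptavidin. Compounds, in 7-point titrations, met SIRPalpha 30 min before CD47; PBS pH 7.4 with 0.05% IGEPAL.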

[8] = biological target: Parathyroid hormone/parathyroid hormone-related peptide receptor (Homo sapiens) (UniProt Q03431); test: qHTS for PTHR1 Agonists: Optimization Screen against the NCGC LOPAC library (AID 1347079);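 also: GloSensor cAMP luminescence in HEK-293 GP2 cells expressing human PTHR1 with IBMX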
Parathyroid hormone/parathyroid hormone-related peptide receptor (Homo sapiens), sequence (Q03431 whole entry, looked up): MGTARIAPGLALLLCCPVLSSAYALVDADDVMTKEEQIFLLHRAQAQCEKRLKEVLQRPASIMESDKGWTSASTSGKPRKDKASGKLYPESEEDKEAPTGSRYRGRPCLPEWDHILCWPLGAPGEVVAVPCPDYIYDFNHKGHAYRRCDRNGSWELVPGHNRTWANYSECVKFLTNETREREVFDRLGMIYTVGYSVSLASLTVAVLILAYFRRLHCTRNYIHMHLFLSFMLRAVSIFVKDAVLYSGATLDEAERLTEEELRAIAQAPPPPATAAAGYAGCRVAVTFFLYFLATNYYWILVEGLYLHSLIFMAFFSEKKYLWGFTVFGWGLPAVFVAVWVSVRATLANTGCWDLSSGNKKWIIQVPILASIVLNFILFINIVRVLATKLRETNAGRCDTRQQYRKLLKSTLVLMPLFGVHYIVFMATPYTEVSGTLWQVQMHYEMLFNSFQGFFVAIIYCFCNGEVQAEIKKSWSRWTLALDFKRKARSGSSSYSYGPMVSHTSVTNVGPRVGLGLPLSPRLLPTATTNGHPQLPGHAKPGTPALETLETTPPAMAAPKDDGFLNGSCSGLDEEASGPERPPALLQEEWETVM
In short: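 HEK-293 GP2 cells, PTHR1 + GloSensor cAMP; 3000 cells/well, o/n. Luciferin + IBMX 0.5mM each (stock), 1 hr 37C. Cpd titration, 1 hr 37C. Lum after 15 min RT. Ctrl M-PTH(1-15) top 10uM.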

[9] = qHTS of pediatric cancer cell lines to identify multiple opportunities for drug repurposing: Primary screen for TC32 cells (AID 1347089); also: nearly all actives have a fitted effect of over 60% in size
In short: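 qHTS, TC32, 48 h drug treatment, CellTiter-Glo luminescence as a proxy for metabolically active cells; primary top concentration 46 µM (MIPE 11-pt, NPC 8-pt); confirmatory 11-pt.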

[10] = qHTS of pediatric cancer cell lines to identify multiple opportunities for drug repurposing: Primary screen for DAOY cells (AID 1347090); also: series mostly up to about 46 µM; nearly all actives have a fitted effect of over 55% in size
In short: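 Cell viability, CellTiter-Glo luminescence; 500-1,000 cells/well, 8- or 11-point titration, 48 h compound exposure at 37 degrees C, 5% CO2. Controls: DMSO neutral, bortezomib 2.3 µM final as positive.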

Measured: Potency

CC(=O)c1ccc(S(=O)(=O)NC(=O)NC2CCCCC2)cc1
inactive: [1] | [2] | [3] | [4] | [5] | [6] | [7] | [8] | [9] | [10]

CC(C)(C)c1ccc(C(O)CCCN2CCC(C(O)(c3ccccc3)c3ccccc3)CC2)cc1 (stereo unspecified)
inactive: [3] | [4] | [5] | [6] | [7] | [8] | [9] | [10]

COc1ccccc1N1CCN(CCCNc2cc(=O)n(C)c(=O)n2C)CC1
inactive: [1] | [2] | [3] | [4] | [5] | [6] | [7] | [8] | [9] | [10]

CC1=C(/C=C/C(C)=C/C=C/C(C)=C/C(=O)Nc2ccc(O)cc2)C(C)(C)CCC1
inactive: [1] | [2] | [3] | [5] | [6] | [8]

CC(=O)CCCCn1c(=O)c2c(ncn2C)n(C)c1=O
inactive: [2] | [3] | [4] | [8] | [9] | [10]

CC/C(=C(\c1ccccc1)c1ccc(OCCN(C)C)cc1)c1ccccc1
inactive: [2] | [3] | [4] | [8] | [10]

NC(N)=Nc1nc(CSCC/C(N)=N/S(N)(=O)=O)cs1
inactive: [2] | [3] | [4] | [5] | [6] | [7] | [8] | [9] | [10]

Cc1cccc(C)c1OCC(C)N (stereo unspecified)
inactive: [2] | [3] | [4] | [8] | [9] | [10]

CC1(C)CCC2=C(O1)c1ccccc1C(=O)C2=O
inactive: [2] | [4] | [5] | [7] | [8]
active: [1] 14.7 µM

C[N+](C)(C)CCCCCC[N+](C)(C)C
inactive: [1] | [2] | [3] | [4] | [5] | [6] | [7] | [8] | [10]

CC(C)OC(=O)C(C)(C)Oc1ccc(C(=O)c2ccc(Cl)cc2)cc1
inactive: [2] | [3] | [8] | [9] | [10]

COc1ccc(Cc2nccc3cc(OC)c(OC)cc23)cc1OC
inactive: [1] | [5] | [6] | [7] | [8]

CCCNC(=O)NS(=O)(=O)c1ccc(Cl)cc1
inactive: [1] | [2] | [3] | [4] | [5] | [6] | [7] | [8] | [9] | [10]

CCCCCN(C)CCC(O)(P(=O)(O)O)P(=O)(O)O
inactive: [1] | [2] | [3] | [8] | [9] | [10]
